Data as given in PubChem BioAssay (NCATS).
Inconclusive results are not listed. Values without a mark were called inactive. Calls come from the whole dose curve; as a rule, active = well fitted activation curve with a large enough effect; inconclusive = small, poorly fitted or top-dose-only effect; inactive = flat fitted curve, though single readings scatter.

Test: Validation screen for small molecules that induce DNA re-replication in SW480 colon adenocarcinoma cells (AID 504364); note: 0% is about no effect
Details: DNA re-replication phenotype (high-content imaging); series mostly up to 46.1 µM; activity (re-replication induction): at the top concentration
Method in brief: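 Image-based qHTS: compounds were incubated with SW480 cells for 48 hr, nuclei stained with Hoechst, and per-nucleus fluorescence intensity scanned to flag cells with excess DNA content.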

| Structure (SMILES) | activity (re-replication induction) [%] |
| --- | --- |
| CN1CCN(CC(=O)N2c3ccccc3C(=O)Nc3cccnc32)CC1 | 5.96 |
| COc1ccc([C@@H]2Sc3ccccc3N(CCN(C)C)C(=O)[C@@H]2OC(C)=O)cc1 | 12.3 |
| CCOC(=O)C1=C(C)NC(C)=C(C(=O)OC)C1c1cccc([N+](=O)[O-])c1 (centres undefined) | 0.0396 |
| CC(C)COCC(CN(Cc1ccccc1)c1ccccc1)N1CCCC1 (centres undefined) | -4.1 |
| C[n+]1cc2c3c(ccc2c2ccc4cc5c(cc4c21)OCO5)OCO3 | -30.6 |
| CN(C)C(=O)Oc1ccc[n+](C)c1 | 3.9 |
| CCCC(C(=O)OCCN(CC)CC)(c1ccccc1)c1ccccc1 | 3.56 |
| CCn1ccnc1CC1COc2ccccc2O1 (centres undefined) | 6.29 |
| Cc1nc2c([nH]1)c(=O)n(C)c(=O)n2Cc1ccco1 | -3.91 |
| COc1cc(C(=O)OCCCN2CCCN(CCCOC(=O)c3cc(OC)c(OC)c(OC)c3)CC2)cc(OC)c1OC | -0.58 |
| Cc1nc2ccccn2c(=O)c1CCN1CCC(C(=O)c2ccc(F)cc2)CC1 | -22.4 |
| C#CCN(C)CCCOc1ccc(Cl)cc1Cl | 0.102 |
| CC(C)[N+](C)(CCOC(=O)C1c2ccccc2Oc2ccccc21)C(C)C | -0.86 |
| COc1ccc(CN(CCN(C)C)c2ccccn2)cc1 | 10.7 |
| CNC1(C)C2CCC(C2)C1(C)C (centres undefined) | 1.84 |
| CCOC(=O)C1=C(C)NC(C)=C(C(=O)OC)C1c1cccc(Cl)c1Cl (centres undefined) | 6.17 |
| CCCCNc1c(C(=O)OCC)c(C)nc2c1cnn2CC | -14.3 |
| Nc1nc(N)c2nc(-c3ccccc3)c(N)nc2n1 | 4.56 |
| CC1=C(C)C(=O)C(CCCCC#CCCCC#CCO)=C(C)C1=O | 11.3 |
